The source made the active and inactive calls. How the source made its calls: active means hit-call score of the fitted dose curve at least 0.9, where 1 is the maximum; inactive means score below 0.9.
What was measured:
[1] = ATG_CRE_CIS: Attagene CIS-FACTORIAL HepG2 Assay for human cAMP Responsive Element (CRE) binding protein 3 (AID 2282926); settings: HepG2 CRE cis-reporter, Attagene multiplexed mRNA; actives raise or lower the signal
Method in brief: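 Multiplexed transcription-unit reporters transfected into HepG2; 24 h dosing; RT-PCR/capillary electrophoresis fluorescence read-out; bidirectional fit vs DMSO.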

[2] = target: CCAAT/enhancer-binding protein beta (Homo sapiens) (UniProt P17676); assay: ATG_C_EBP_CIS: Attagene CIS-FACTORIAL HepG2 Assay for human CCAAT/Enhancer Binding Protein (C/EBP) beta (AID 2282927); settings: HepG2 Attagene cis-factorial transcription factor reporter; actives raise or lower the signal
Sequence of CCAAT/enhancer-binding protein beta (Homo sapiens) (P17676 whole entry, looked up): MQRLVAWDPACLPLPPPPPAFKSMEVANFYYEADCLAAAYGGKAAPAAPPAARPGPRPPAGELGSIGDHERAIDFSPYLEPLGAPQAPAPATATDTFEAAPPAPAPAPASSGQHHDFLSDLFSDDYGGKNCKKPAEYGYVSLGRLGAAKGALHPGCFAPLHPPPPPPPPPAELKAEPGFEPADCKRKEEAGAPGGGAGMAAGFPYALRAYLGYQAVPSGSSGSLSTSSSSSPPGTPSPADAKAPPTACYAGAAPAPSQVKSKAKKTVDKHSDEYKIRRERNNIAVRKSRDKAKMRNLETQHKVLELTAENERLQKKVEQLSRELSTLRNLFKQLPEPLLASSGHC
Method in brief: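 HepG2 transiently transfected with multiplexed reporter units under cis-regulatory promoters reporting endogenous C/EBPb activity. After 24 h exposure, reporter mRNA assayed by RT-PCR, fluorescent labelling, HpaI digestion and capillary electrophoresis; bidirectional fitting versus DMSO.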

[3] = ATG_CMV_CIS: Attagene CIS-FACTORIAL HepG2 Assay for human CMV (Internal Marker) (AID 2282928); settings: HepG2 CMV promoter reporter, transcription factor profiling; actives raise or lower the signal;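 further: endpoint acts as a background internal control marker rather than a target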
Method in brief: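 Endogenous transcription factor activity read in HepG2 via transfected cis-promoter reporter units. After 24 h dosing, reporter mRNA measured by RT-PCR/capillary electrophoresis; gain or loss of signal fit relative to DMSO.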

[4] = ATG_DR4_LXR_CIS: Attagene CIS-FACTORIAL HepG2 Assay for human Liver X Receptor (LXR), DR4 submotif (AID 2282929); settings: HepG2 Attagene DR4 cis-reporter, mRNA transcription; actives raise or lower the signal
Method in brief: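 Readout: reporter transcript fluorescence after RT-PCR and capillary electrophoresis, fitted bidirectionally against DMSO controls. Human HepG2 liver cells carried transiently transfected multiplexed reporter constructs; endogenous transcription factor activity measured 24 h post-dosing.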

[5] = target: Aryl hydrocarbon receptor (Homo sapiens) (UniProt P35869); assay: ATG_Ahr_CIS: Attagene CIS-FACTORIAL HepG2 Assay for human Aryl Hydrocarbon Receptor (Ahr) (AID 2282930); settings: HepG2 AhR cis-factorial reporter transcription; actives raise or lower the signal
Sequence of Aryl hydrocarbon receptor (Homo sapiens) (P35869 whole entry, looked up): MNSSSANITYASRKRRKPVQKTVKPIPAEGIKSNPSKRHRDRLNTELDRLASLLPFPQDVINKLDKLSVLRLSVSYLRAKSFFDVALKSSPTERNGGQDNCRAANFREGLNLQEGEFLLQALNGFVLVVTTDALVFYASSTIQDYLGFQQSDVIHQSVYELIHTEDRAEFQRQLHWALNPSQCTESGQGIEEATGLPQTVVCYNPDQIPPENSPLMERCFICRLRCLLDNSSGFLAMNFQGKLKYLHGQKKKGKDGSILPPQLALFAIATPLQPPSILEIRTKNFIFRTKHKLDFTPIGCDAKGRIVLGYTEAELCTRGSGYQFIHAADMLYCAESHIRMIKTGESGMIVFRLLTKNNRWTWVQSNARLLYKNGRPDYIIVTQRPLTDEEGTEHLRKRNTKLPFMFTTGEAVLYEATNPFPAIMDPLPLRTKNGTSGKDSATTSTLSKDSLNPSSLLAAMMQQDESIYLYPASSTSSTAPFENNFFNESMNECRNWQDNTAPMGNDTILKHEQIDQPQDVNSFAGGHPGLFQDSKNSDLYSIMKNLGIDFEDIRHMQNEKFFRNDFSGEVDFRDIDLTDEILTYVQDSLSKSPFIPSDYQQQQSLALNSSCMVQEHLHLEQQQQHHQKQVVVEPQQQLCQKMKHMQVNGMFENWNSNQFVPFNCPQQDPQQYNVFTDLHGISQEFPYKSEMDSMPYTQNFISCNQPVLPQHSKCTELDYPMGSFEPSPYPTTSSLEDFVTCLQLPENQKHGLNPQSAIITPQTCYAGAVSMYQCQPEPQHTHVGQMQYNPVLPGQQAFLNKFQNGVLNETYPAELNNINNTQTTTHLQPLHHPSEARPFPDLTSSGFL
Method in brief: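 HepG2 cells transiently transfected with cis-element-driven multiplexed reporter units; endogenous AhR activity read as reporter mRNA 24 h after dosing, via RT-PCR, 6-FAM labelling, HpaI digestion and capillary electrophoresis. Bidirectional fit relative to DMSO.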

[6] = ATG_AP_1_CIS: Attagene CIS-FACTORIAL HepG2 Assay for human Activator Protein 1 (AP-1) (AID 2282931); settings: HepG2 Attagene cis-factorial AP-1 reporter mRNA; actives raise or lower the signal
Method in brief: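 Reporter transcripts were measured 24 h after dosing by RT-PCR and capillary electrophoresis of fluorescent fragments. Cells: HepG2 carrying transfected cis-regulated reporter constructs reading endogenous factor activity. Gain or loss fitted against DMSO.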

[7] = ATG_AP_2_CIS: Attagene CIS-FACTORIAL HepG2 Assay for human Activator Protein 2 (AP-2) (AID 2282932); settings: HepG2 AP-2 cis-reporter, Attagene transcription factor profiling; actives raise or lower the signal
Method in brief: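 Multiplexed mRNA reporter assay in HepG2: cis-regulated units report endogenous factor activity after 24 h treatment. Fluorescence from capillary electrophoresis of RT-PCR products gives the signal, with DMSO as baseline.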

[8] = ATG_BRE_CIS: Attagene CIS-FACTORIAL HepG2 Assay for human Bone Morphogenetic Protein (BMP) Response Element (BRE) (AID 2282933); settings: HepG2 BMP response element reporter, Attagene transcription factor profiling; actives raise or lower the signal
Method in brief: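 Fluorescence-labelled reporter cDNA fragments, separated by capillary electrophoresis, gave the signal for this component of a 52-readout multiplex. HepG2 cells were transfected, exposed to chemicals for 24 h, and compared with DMSO using bidirectional fitting.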

[9] = target: Retinoic acid receptor alpha (Homo sapiens) (UniProt P10276); assay: ATG_DR5_RAR_CIS: Attagene CIS-FACTORIAL HepG2 Assay for human Retinoic Acid Receptor Alpha (RARE), DR5 submotif (AID 2282934); settings: HepG2 Attagene cis-factorial RARE DR5 reporter, mRNA; actives raise or lower the signal;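 on AC50: reporter responds to endogenous RAR alpha beta and gamma in HepG2 not RARA alone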
Sequence of Retinoic acid receptor alpha (Homo sapiens) (P10276 whole entry, looked up): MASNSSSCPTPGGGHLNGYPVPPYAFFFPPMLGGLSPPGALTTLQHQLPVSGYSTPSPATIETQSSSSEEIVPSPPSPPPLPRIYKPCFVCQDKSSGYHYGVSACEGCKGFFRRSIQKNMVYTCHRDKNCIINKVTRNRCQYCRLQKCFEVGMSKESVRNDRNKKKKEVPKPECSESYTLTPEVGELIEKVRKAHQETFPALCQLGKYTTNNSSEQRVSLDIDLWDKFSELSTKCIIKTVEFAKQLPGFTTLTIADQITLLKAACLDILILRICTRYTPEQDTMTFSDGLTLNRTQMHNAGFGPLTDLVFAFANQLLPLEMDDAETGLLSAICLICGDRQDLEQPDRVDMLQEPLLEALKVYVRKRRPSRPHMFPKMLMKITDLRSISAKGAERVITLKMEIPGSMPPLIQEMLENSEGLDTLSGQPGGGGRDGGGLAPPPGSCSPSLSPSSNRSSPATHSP
Method in brief: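 HepG2 cells transiently transfected with multiplexed reporter units; DR5 cis-element drives reporter through endogenous transcription factors. After 24 h dosing, reporter mRNA quantified by RT-PCR, fluorescent labeling, HpaI digestion and capillary electrophoresis; bidirectional fitting versus DMSO.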

[10] = target: Transcription factor E2F1 (Homo sapiens) (UniProt Q01094); assay: ATG_E2F_CIS: Attagene CIS-FACTORIAL HepG2 Assay for human E2F Transcription Factor 1 (AID 2282935); settings: HepG2 Attagene cis-reporter, E2F reporter RNA transcripts; actives raise or lower the signal
Sequence of Transcription factor E2F1 (Homo sapiens) (Q01094 whole entry, looked up): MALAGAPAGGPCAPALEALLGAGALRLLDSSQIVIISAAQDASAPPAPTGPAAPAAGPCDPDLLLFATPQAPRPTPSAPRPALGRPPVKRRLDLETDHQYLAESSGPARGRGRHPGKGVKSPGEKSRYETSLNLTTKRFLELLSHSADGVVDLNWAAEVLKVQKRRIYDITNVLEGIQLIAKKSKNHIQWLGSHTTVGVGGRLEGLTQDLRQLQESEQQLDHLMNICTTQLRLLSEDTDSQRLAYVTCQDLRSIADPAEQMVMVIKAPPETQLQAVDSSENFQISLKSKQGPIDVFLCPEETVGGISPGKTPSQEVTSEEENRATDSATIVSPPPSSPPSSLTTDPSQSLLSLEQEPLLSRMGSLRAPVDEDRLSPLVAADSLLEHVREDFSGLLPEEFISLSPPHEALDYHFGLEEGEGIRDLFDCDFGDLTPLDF
Method in brief: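 Measures reporter transcript levels via RT-PCR with capillary electrophoresis detection in HepG2 cells harboring cis-regulated reporter units; 24 h post-dose; bidirectional curve fitting with DMSO as baseline.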

[11] = ATG_E_Box_CIS: Attagene CIS-FACTORIAL HepG2 Assay for human Enhancer Box (E-box) (AID 2282936); settings: HepG2 E-box cis-reporter transcription, actives raise or lower the signal
Method in brief: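 First, HepG2 cells receive multiple cis-regulated reporter constructs by transient transfection. Next, chemicals are applied for 24 h. Finally, reporter mRNA is quantified via RT-PCR and capillary electrophoresis, with DMSO as baseline.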

[12] = ATG_EGR_CIS: Attagene CIS-FACTORIAL HepG2 Assay for human Early Growth Response 1 (EGR1) (AID 2282938); settings: HepG2 Attagene CIS-FACTORIAL EGR reporter mRNA; actives raise or lower the signal
Method in brief: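 Read-out: fluorescent reporter-mRNA fragments resolved by capillary electrophoresis after RT-PCR, 24 h post-dose in transiently transfected HepG2. Endogenous transcription-factor activity reported via cis-element-regulated reporter units; gain or loss fitted relative to DMSO.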

[13] = ATG_Ets_CIS: Attagene CIS-FACTORIAL HepG2 Assay for human Erythroblast Transformation Specific (ETS) (AID 2282941); settings: HepG2 ETS cis-reporter transcription, actives raise or lower the signal
Method in brief: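 Steps: transfect HepG2 with multiple reporter units; treat compound 24 h; isolate RNA, DNase-treat, reverse-transcribe; PCR-amplify, label with 6-FAM, digest with HpaI; separate by capillary electrophoresis. Activity fitted both directions versus DMSO.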

[14] = target: Hepatocyte nuclear factor 3-beta (Homo sapiens) (UniProt Q9Y261); assay: ATG_FoxA2_CIS: Attagene CIS-FACTORIAL HepG2 Assay for human Forkhead box A2 (FOXA2) (AID 2282942); settings: HepG2 cis-reporter transcription factor activity, 24 h; actives raise or lower the signal
Sequence of Hepatocyte nuclear factor 3-beta (Homo sapiens) (Q9Y261 whole entry, looked up): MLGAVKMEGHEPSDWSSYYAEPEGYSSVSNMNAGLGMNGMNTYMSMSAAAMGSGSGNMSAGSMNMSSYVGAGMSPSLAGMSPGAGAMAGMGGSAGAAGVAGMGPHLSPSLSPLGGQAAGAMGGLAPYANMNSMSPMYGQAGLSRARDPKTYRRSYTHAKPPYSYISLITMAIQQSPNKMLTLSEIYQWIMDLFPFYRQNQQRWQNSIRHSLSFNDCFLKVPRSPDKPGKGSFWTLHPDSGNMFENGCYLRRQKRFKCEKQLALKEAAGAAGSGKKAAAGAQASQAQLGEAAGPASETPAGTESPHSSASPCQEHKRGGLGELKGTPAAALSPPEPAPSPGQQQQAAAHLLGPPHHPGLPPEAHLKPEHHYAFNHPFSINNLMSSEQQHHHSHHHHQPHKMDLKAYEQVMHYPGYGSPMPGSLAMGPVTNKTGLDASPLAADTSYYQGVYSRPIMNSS
Method in brief: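 Readout: fluorescent reporter transcripts resolved by capillary electrophoresis after RT-PCR. Transiently transfected HepG2, 24 h compound exposure, endogenous TF activity at cis promoter elements. Gain or loss of signal fitted relative to DMSO.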

[15] = ATG_FoxO_CIS: Attagene CIS-FACTORIAL HepG2 Assay for human Forkhead box O (FoxO) (AID 2282943); settings: HepG2 Attagene cis-reporter, FoxO element, mRNA; actives raise or lower the signal
Method in brief: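 HepG2 cells transiently transfected with cis-element-driven reporter units report endogenous FoxO activity. After 24 h chemical exposure, reporter mRNA quantified by RT-PCR, fluorescent labeling, HpaI digestion and capillary electrophoresis; bidirectional fit versus DMSO.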

[16] = ATG_GATA_CIS: Attagene CIS-FACTORIAL HepG2 Assay for human GATA Binding Protein (AID 2282944); settings: HepG2 GATA cis-element reporter, Attagene multiplex mRNA; actives raise or lower the signal
Method in brief: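 Cells: HepG2, transiently transfected with cis-regulated reporter transcription units. Exposure: 24 h. Detection: RT-PCR plus capillary electrophoresis of FAM-labeled fragments. Analysis: bidirectional, DMSO as baseline.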

[17] = ATG_GLI_CIS: Attagene CIS-FACTORIAL HepG2 Assay for human Zinc Finger Protein GLI1 (AID 2282945); settings: HepG2, Attagene cis-factorial reporter mRNA, GLI element; actives raise or lower the signal
Method in brief: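 Transiently transfected HepG2 cells report endogenous transcription factor activity via cis-element-driven reporter units. After 24 h compound exposure, reporter mRNA was measured by RT-PCR with capillary electrophoresis; bidirectional fitting against DMSO baseline.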

[18] = ATG_M_19_CIS: Attagene CIS-FACTORIAL HepG2 Assay for M19 Transcription Factor (Internal Marker) (AID 2282939); settings: HepG2 Attagene CIS-FACTORIAL M19 internal marker reporter; actives raise or lower the signal
Method in brief: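 HepG2, MRTU transient transfection, 24 h dosing. Total RNA → RT-PCR → 6-FAM primer extension → HpaI digest → CE fluorescence. Bidirectional curve fit, DMSO negative control.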

[19] = ATG_M_61_CIS: Attagene CIS-FACTORIAL HepG2 Assay for M61 Transcription Factor (Internal Marker) (AID 2282937); settings: HepG2 Attagene CIS-FACTORIAL M61 internal marker reporter; actives raise or lower the signal
Method in brief: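 Readout: fluorescent reporter mRNA fragments resolved by capillary electrophoresis after RT-PCR. Transiently transfected human HepG2 cells carried MRTU constructs reporting endogenous TF activity; 24 h chemical exposure; gain or loss of signal fitted relative to DMSO.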

[20] = ATG_ERE_CIS: Attagene CIS-FACTORIAL HepG2 Assay for Estrogen Response Element (ERE) (AID 2282940); settings: HepG2 ERE cis-reporter, Attagene RNA transcript; actives raise or lower the signal
Method in brief: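 After a 24 h chemical treatment, RNA from reporter-transfected HepG2 cells is reverse-transcribed, PCR-amplified and fluorescently labelled. Fragments separated by capillary electrophoresis give reporter signal; DMSO serves as negative control.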

Measured: AC50

Cc1ccc(O)cc1
not listed: [18] | [19] | [20]
inactive: all other assays above

O=C1OC(=O)C2C3C=CC(C3)C12 (stereo not drawn)
not listed: [19] | [20]
inactive: all other assays above

CCOC(=O)c1ccc(C2CCC(NC[C@H](O)COc3ccc(O)c(NS(C)(=O)=O)c3)CC2)cc1 (stereo partly drawn)
active: [1] 51.8 µM | [2] 51.1 µM | [4] 60 µM | [6] 51.5 µM | [9] 51.4 µM | [12] 56.8 µM | [15] 53.5 µM | [16] 48.8 µM | [17] 59.6 µM
inactive: [3] | [5] | [7] | [8] | [11] | [19] | [13] | [14]

CCC(C)(C)C(=O)O[C@H]1C[C@@H](C)C=C2C=C[C@H](C)[C@H](CC[C@@H]3C[C@@H](O)CC(=O)O3)[C@H]21
active: [20] 6.94 µM
not listed: [18] | [19]
inactive: all other assays above

CC(=O)OCCC(C)C
not listed: [19] | [20]
inactive: all other assays above

C=CC(=C)CCC=C(C)C
active: [5] 67.1 µM
not listed: [10] | [18]
inactive: all other assays above

Cn1c(=O)c2c(ncn2C)n(C)c1=O
not listed: [10] | [18] | [20]
inactive: all other assays above
